Laboratory results: PubChem BioAssay (NCATS)
Inconclusive results are not listed. Where a call stands in place of a potency, no number is given. The source made the active and inactive calls. Calls come from the whole dose curve; as a rule, active = well fitted curve in the direction sought with a large enough effect; inconclusive = small, poorly fitted or top-dose-only effect, or another doubt; inactive = no such curve, though single readings can be large; an effect the other way counts as inactive or inconclusive.

How the values were obtained:
[1] = Cell Viability - LYMP2-003 (AID 965);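 note: cells exposed to compounds for 24 h before reading; nearly all actives have a fitted effect of over 50% in size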; note: potency is the fitted concentration of half-maximal effect
Outline: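 Human lymphoblastoid cells (2500/well) were pre-incubated 5 hr at 37 C, then exposed to compounds over a concentration range for 24 hr at 37 C. Intracellular ATP was read by CellTiter-Glo luminescence; AC50 came from Hill-equation fits.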

[2] = Cell Viability - LYMP2-011 (AID 969); note: nearly all actives have a fitted effect of over 60% in size; note: potency is the fitted concentration of half-maximal effect
Outline: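 Cells seeded at 2500 per well rest 5 hr before compound addition, then incubate 24 hr at 37 C. CellTiter-Glo reagent is added for 30 min at room temperature before luminescence detection.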

[3] = Cell Viability - LYMP2-013 (AID 970); note: nearly all actives have a fitted effect of over 55% in size; note: potency is the fitted concentration of half-maximal effect
Outline: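 In complete culture medium, human lymphoblastoid cells were dosed for 24 hr at 37 C, with tetraoctylammonium bromide (6.4pM to 92 uM) as positive control. Viability reflects luciferase-based ATP signal; AC50 derived from concentration-response curves.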

[4] = Cell Viability - LYMP2-015 (AID 971); note: nearly all actives have a fitted effect of over 55% in size; note: potency is the fitted concentration of half-maximal effect
Outline: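 AC50 values reflect Hill-model fits of ATP-based luminescence (CellTiter-Glo) from a human lymphoblastoid line, 2500 cells/well, treated 24 hr at 37 C.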

[5] = Cell Viability - LYMP2-017 (AID 972); note: nearly all actives have a fitted effect of over 55% in size; note: potency is the fitted concentration of half-maximal effect
Outline: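 In this qHTS format, lymphoblastoid cells in complete medium receive test compound for a day at 37 C before ATP content is quantified by luciferase luminescence. Reported AC50 figures come from standard Hill-equation curve fitting.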

[6] = Cell Viability - LYMP2-019 (AID 973); note: nearly all actives have a fitted effect of over 55% in size; note: potency is the fitted concentration of half-maximal effect
Outline: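 AC50 values come from Hill-equation modelling of qHTS concentration-response curves, where viability is measured as luciferase-based ATP luminescence in the lymphoblastoid line after 24 hr compound exposure in complete culture medium.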

[7] = Cell Viability - LYMP2-021 (AID 974); note: potency is the fitted concentration of half-maximal effect
Outline: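 In qHTS format, compounds are tested against 2500 lymphoblastoid cells per well for 24 h; viable cell number is inferred from ATP-driven luciferase light, and Hill-equation fitting yields AC50 values.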

[8] = Cell Viability - LYMP2-023 (AID 975); note: nearly all actives have a fitted effect of over 55% in size; note: potency is the fitted concentration of half-maximal effect
Outline: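 In this qHTS, ATP-based luciferase luminescence (CellTiter-Glo) is quantified in human lymphoblastoid cells after 24 hr compound treatment at 37 C; tetraoctylammonium bromide serves as positive control. Concentration-response curves are Hill-fitted to give AC50.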

[9] = Cell Viability - LYMP2-004 (AID 966); note: nearly all actives have a fitted effect of over 65% in size; note: potency is the fitted concentration of half-maximal effect
Outline: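 Viable-cell number estimated from ATP luminescence (CellTiter-Glo) in 2500 human lymphoblastoid cells/well after 24 hr at 37 C with compound. AC50 fitted to the standard Hill equation.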

[10] = Cell Viability - LYMP2-005 (AID 967); note: series mostly up to about 92 µM
Outline: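 CellTiter-Glo luminescence (cellular ATP) read-out; LYMP2-005 lymphoblastoid cells, 2500/well, 5 h pre-incubation, then 24 h compound exposure at 37 C in complete medium. Tetraoctylammonium bromide positive control; AC50 by standard Hill fit.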

| SMILES | Potency [1] | Potency [2] | Potency [3] | Potency [4] | Potency [5] | Potency [6] | Potency [7] | Potency [8] | Potency [9] | outcome [10] |
| --- | --- | --- | --- | --- | --- | --- | --- | --- | --- | --- |
| CC(=O)O[C@]1(C(C)=O)CC[C@H]2[C@@H]3C=C(Cl)C4=CC(=O)[C@@H]5C[C@@H]5[C@]4(C)[C@H]3CC[C@@]21C | inactive | inactive | inactive | inactive | inactive | inactive | inactive | inactive |  |  |
| O=c1[nH]cnc2c1ncn2[C@H]1CC[C@@H](CO)O1 | inactive | inactive | inactive | inactive | inactive | inactive | inactive | inactive | inactive | inactive |
| O=C1NC(=O)C(c2ccccc2)(c2ccccc2)N1 | inactive | inactive | inactive | inactive | inactive | inactive | inactive | inactive | inactive | inactive |
| CC1=C(/C=C/C(C)=C/C=C/C(C)=C/C(=O)Nc2ccc(O)cc2)C(C)(C)CCC1 | 39.8 µM (active) | 63.1 µM (active) | 50.1 µM (active) |  | 50.1 µM (active) | 50.1 µM (active) | 50.1 µM (active) | 50.1 µM (active) | 39.8 µM (active) |  |
| CCCCC1C(=O)N(c2ccccc2)N(c2ccccc2)C1=O | inactive | inactive | inactive | inactive |  | inactive | inactive | inactive | inactive | inactive |
| O=C(O)Cc1cccc2ccccc12 | inactive | inactive | inactive | inactive | inactive | inactive | inactive | inactive | inactive | inactive |
| CC/C(=C(\c1ccccc1)c1ccc(OCCN(C)C)cc1)c1ccccc1 | 39.8 µM (active) | 50.1 µM (active) | 50.1 µM (active) |  | 50.1 µM (active) | 50.1 µM (active) | 50.1 µM (active) | 50.1 µM (active) |  |  |
| O=c1c(-c2ccc(O)cc2)coc2cc(O)ccc12 | inactive | inactive | inactive | inactive | inactive | inactive | inactive | inactive | inactive | inactive |
| O=c1cc(-c2ccc(O)cc2)oc2cc(O)cc(O)c12 | inactive |  |  |  |  | inactive |  |  | inactive | inactive |
| O=C(O)c1cc(O)c2c(c1)C(=O)c1cccc(O)c1C2=O | inactive |  |  | 50.1 µM (active) |  |  |  |  | inactive | inactive |
| CCn1cc(C(=O)O)c(=O)c2ccc(C)nc21 | inactive | inactive | inactive | inactive | inactive | inactive | inactive | inactive | inactive | inactive |
| CN(C)CCC(c1ccccc1)c1ccccn1 (stereo not given) | inactive | inactive | inactive | inactive | inactive | inactive | inactive | inactive | inactive | inactive |
| CC(=O)c1ccc(S(=O)(=O)NC(=O)NC2CCCCC2)cc1 | inactive | inactive | inactive | inactive | inactive | inactive | inactive | inactive | inactive | inactive |
| O=c1c(O)c(-c2ccc(O)cc2)oc2cc(O)cc(O)c12 | inactive | inactive | inactive | inactive | inactive | inactive | inactive | inactive | inactive | inactive |
| CCCNC(=O)NS(=O)(=O)c1ccc(Cl)cc1 | inactive | inactive | inactive | inactive | inactive | inactive | inactive | inactive | inactive | inactive |
